Reference: PubChem BioAssay (EPA / NIEHS)
Where “and” joins values, the source holds several entries; their conditions need not be identical. Equal entries are not always repeated. Some structures have more than one record in an assay (separate samples or runs), and their calls can disagree. Calls of active or inactive are those of the source. The calls were made as follows: active = hit-call score of the fitted dose curve at least 0.9, where 1 is the maximum; inactive = score below 0.9.

Tests used:
[1] = read-out: TIMP metallopeptidase inhibitor 2 (TIMP2), TIMP2 (gene 7077); experiment: BSK_KF3CT_TIMP2: BioMAP Diversity Plus: KF3CT Assay for TIMP metallopeptidase inhibitor 2 (TIMP2) Biomarker Activity (AID 2283071); conditions: primary human keratinocytes with fibroblasts; actives raise or lower the signal
How it was run: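 TIMP-2 measured by ELISA at 24 h in human keratinocyte/fibroblast primary co-cultures exposed to chemicals. Both increases and decreases were fitted against DMSO. Parallel cultures were stained with SRB for total protein as an overt-cytotoxicity check.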

[2] = read-out: C-C motif chemokine 2 (Homo sapiens) (UniProt P13500); experiment: BSK_KF3CT_MCP1: BioMAP Diversity Plus: KF3CT Assay for Monocyte Chemoattractant Protein 1 (MCP1/CCL2) Biomarker Activity (AID 2283073); conditions: primary human keratinocytes with fibroblasts; actives raise or lower the signal
How it was run: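 Keratinocytes and foreskin fibroblasts were co-cultured, dosed with chemical, and sampled 24 h later. MCP-1 was quantified by ELISA, and the endpoint was analyzed with bidirectional fitting using DMSO as negative control.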

[3] = read-out: Matrix Metallopeptidase 9 (MMP9), MMP9 (gene 4318); experiment: BSK_KF3CT_MMP9: BioMAP Diversity Plus: KF3CT Assay for Matrix Metallopeptidase 9 (MMP9) Biomarker Activity (AID 2283074); conditions: primary human keratinocytes with fibroblasts; actives raise or lower the signal;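 as to AC50: MMP9 protein level quantified by ELISA in the co-culture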
How it was run: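 ELISA read-out of MMP-9 at 24 h post-dosing in a co-culture of human skin keratinocytes and foreskin fibroblasts. Gain or loss of signal was fitted in both directions against DMSO.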

[4] = read-out: urokinase plasminogen activator (uPA), PLAU (gene 5328); experiment: BSK_KF3CT_uPA: BioMAP Diversity Plus: KF3CT Assay for urokinase plasminogen activator (uPA) Biomarker Activity (AID 2283075); conditions: primary human keratinocytes with fibroblasts; actives raise or lower the signal
How it was run: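 Skin co-culture (keratinocytes + foreskin fibroblasts), human primary; 24 h post-dose; uPA by ELISA; gain/loss fit vs DMSO baseline.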

CD40, CD40 (gene 958) = experiment: BSK_LPS_CD40: BioMAP Diversity Plus: LPS Assay for CD40 Biomarker Activity (AID 2283076); conditions: primary human HUVEC with PBMC; actives raise or lower the signal
How it was run: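 CD40 signal, measured by ELISA, is fitted in both directions relative to DMSO vehicle. The system is an LPS-driven human vascular primary co-culture of endothelial cells and PBMC, sampled 24 h after compound addition.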

[5] = read-out: E-selectin (Homo sapiens) (UniProt P16581); experiment: BSK_LPS_Eselectin: BioMAP Diversity Plus: LPS Assay for Eselectin Biomarker Activity (AID 2283077); conditions: primary human HUVEC with PBMC; actives raise or lower the signal
How it was run: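 Signal of E-selectin, detected by ELISA, served as the endpoint; cells were umbilical vein endothelium with PBMC, read 24 h after treatment. DMSO defined baseline, and both increases and decreases were fitted.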

[6] = read-out: Interleukin-8 (IL8), CXCL8 (gene 3576); experiment: BSK_LPS_IL8: BioMAP Diversity Plus: LPS Assay for Interleukin-8 (IL8) Biomarker Activity (AID 2283078); conditions: primary human HUVEC with PBMC; actives raise or lower the signal
How it was run: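 Endothelial cells and PBMC from human donors are co-cultured, treated with chemicals and LPS, then assayed for IL-8 by ELISA after 24 h. Parallel SRB staining (0.1% SRB after 10% TCA fixation, 560 nm) flags cytotoxicity.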

[7] = BSK_LPS_SRB: Viability Assessment in the BioMAP Diversity Plus: LPS Assay (AID 2283079); conditions: primary human HUVEC with PBMC;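 also: total protein by sulforhodamine B absorbance as a cytotoxicity measure; measured one day after compound addition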
How it was run: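 Overt cytotoxicity was gauged by sulforhodamine B total-protein staining in a primary human vascular endothelial and mononuclear cell co-culture 24 h post-dosing. Activity was fitted in both directions relative to DMSO.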

[8] = read-out: Interleukin-1 alpha (IL1a), IL1A (gene 3552); experiment: BSK_LPS_IL1a: BioMAP Diversity Plus: LPS Assay for Interleukin-1 alpha (IL1a) Biomarker Activity (AID 2283080); conditions: primary human HUVEC with PBMC; actives raise or lower the signal
How it was run: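 Measured: IL-1 alpha via ELISA at 24 h in LPS-activated human umbilical vein endothelium–PBMC co-culture. Baseline: DMSO, bidirectional fitting.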

[9] = read-out: Monocyte Chemoattractant Protein-1 (MCP1), CCL2 (gene 6347); experiment: BSK_LPS_MCP1: BioMAP Diversity Plus: LPS Assay for Monocyte Chemoattractant Protein-1 (MCP1) Biomarker Activity (AID 2283081); conditions: primary human HUVEC with PBMC; actives raise or lower the signal;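 as to AC50: secreted MCP-1 protein quantified by ELISA in culture supernatant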
How it was run: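 LPS-stimulated HUVEC/PBMC co-culture; chemical, 24 h; MCP-1 by ELISA; bidirectional fit vs DMSO; cytotoxicity via SRB (0.1% stain, 10% TCA fix, 560 nm) in parallel wells.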

Measured: AC50

Sequence of E-selectin (Homo sapiens) (P16581 whole entry, looked up): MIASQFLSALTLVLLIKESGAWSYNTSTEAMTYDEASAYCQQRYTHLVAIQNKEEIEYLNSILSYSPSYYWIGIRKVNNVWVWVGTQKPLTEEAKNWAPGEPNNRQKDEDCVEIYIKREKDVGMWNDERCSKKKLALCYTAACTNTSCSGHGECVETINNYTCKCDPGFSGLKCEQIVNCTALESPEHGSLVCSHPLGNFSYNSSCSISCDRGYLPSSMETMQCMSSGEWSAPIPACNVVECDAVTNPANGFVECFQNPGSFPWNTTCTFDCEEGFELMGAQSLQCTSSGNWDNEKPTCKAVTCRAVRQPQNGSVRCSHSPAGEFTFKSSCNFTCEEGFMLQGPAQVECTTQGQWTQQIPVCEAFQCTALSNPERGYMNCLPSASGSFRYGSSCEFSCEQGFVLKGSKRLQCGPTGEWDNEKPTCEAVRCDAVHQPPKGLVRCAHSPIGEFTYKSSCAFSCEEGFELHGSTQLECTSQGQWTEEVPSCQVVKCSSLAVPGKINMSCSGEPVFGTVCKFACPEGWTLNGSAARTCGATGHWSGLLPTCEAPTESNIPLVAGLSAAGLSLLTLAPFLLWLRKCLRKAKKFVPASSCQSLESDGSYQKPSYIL

OCCCCC(F)(F)C(F)(F)C(F)(F)C(F)(F)F
inactive: all assays above

O=C(c1ccccc1)c1ccc(O)cc1O
active: [3] 26 µM
inactive: all other assays above

O=C(Cl)C(F)(F)C(F)(F)C(F)(F)C(F)(F)C(F)(F)C(F)(F)C(F)(F)F
inactive: [1] | [2] | [3] | [4] | CD40, CD40 (gene 958) | [5] | [6] | [7] | [8] | [9]
active: [6] 20.2 µM and 16.6 µM

O=S(=O)(OCC(F)(F)F)C(F)(F)C(F)(F)C(F)(F)C(F)(F)F
inactive: [1] | [2] | [3] | [4] | CD40, CD40 (gene 958) | [5] | [6] | [7] | [8] | [9]
active: [4] 9.13 µM | CD40, CD40 (gene 958) 24.3 µM | [5] 41.4 µM | [8] 30 µM | [9] 20.6 µM

Cc1cc(C)c(O)c(C(C)(C)C)c1
active: [1] 28.8 µM | [2] 32.8 µM | [3] 30.2 µM | [4] 30.9 µM | CD40, CD40 (gene 958) 30.9 µM | [5] 32.1 µM | [7] 36.3 µM | [8] 32.7 µM | [9] 36.7 µM
inactive: [6]

NC(=O)C(F)(F)C(F)(F)C(F)(F)C(F)(F)C(N)=O
inactive: all assays above

Cc1cc(O)c(C(C)(C)C)cc1C(C)(C)C
active: [1] 2.05 µM | [2] 3.37 µM | [3] 5.96 µM | [4] 3.78 µM | CD40, CD40 (gene 958) 5.28 µM | [5] 6.95 µM | [6] 9.26 µM | [7] 7.74 µM | [8] 5.31 µM | [9] 9.04 µM

O=C(O)C(F)(F)C(F)(F)C(F)(F)OC(F)(C(F)(F)F)C(F)(F)F
inactive: [1] | [2] | [3] | [4] | CD40, CD40 (gene 958) | [5] | [7] | [8] | [9]
active: [3] 24.7 µM | [6] 7.64 µM and 9.75 µM

FC(F)(F)C(F)(F)C(F)(F)CC1CO1 (stereo not given)
inactive: all assays above

OCC(F)(F)C(F)(F)C(F)(F)CO
inactive: all assays above

NCC(F)(F)C(F)(F)C(F)(F)C(F)(F)C(F)(F)C(F)(F)C(F)(F)C(F)(F)F
inactive: all assays above

C=CC(=O)OCC(F)(F)C(F)(F)C(F)(F)C(F)(F)C(F)(F)C(F)(F)C(F)(F)C(F)F
active: [2] 30 µM | CD40, CD40 (gene 958) 24 µM
inactive: [1] | [2] | [3] | [4] | CD40, CD40 (gene 958) | [5] | [6] | [7] | [8] | [9]

O=C(Cl)C(F)(F)C(F)(F)C(F)(F)C(F)(F)C(F)(F)C(F)(F)F
active: [3] 18.3 µM | [6] 50.3 µM
inactive: [1] | [2] | [3] | [4] | CD40, CD40 (gene 958) | [5] | [6] | [7] | [8] | [9]

CC1=CC2C3C=CC(C3)C2C1C (stereo not given)
inactive: all assays above

NS(=O)(=O)C(F)(F)C(F)(F)C(F)(F)C(F)(F)C(F)(F)C(F)(F)F
inactive: [1] | [2] | [3] | [4] | CD40, CD40 (gene 958) | [5] | [6] | [7] | [8] | [9]
active: [3] 14.6 µM | CD40, CD40 (gene 958) 20.1 µM | [7] 40.1 µM | [9] 30 µM

O=C1c2c(O)ccc(Nc3ccc(CCO)cc3)c2C(=O)c2c([N+](=O)[O-])ccc(O)c21
inactive: [2] | [4] | [6] | [8]
active: [1] 0.54 µM | [3] 20 µM | CD40, CD40 (gene 958) 8.34 µM | [5] 20 µM | [7] 3.97 µM | [9] 20 µM
